# Measured values as given in ChEMBL document CHEMBL4513216, “Probing the Open Global Health Chemical Diversity Library for Multistage-Active Starting Points for Next-Generation Antimalarials” (ACS Infect Dis, 2020).
# Screen size: about 69,000 compounds; about 8,600 (12%) showed an effect of 50% or more. Shown is part of a subset that was picked to be rich in strong results.
# Test system: Plasmodium berghei
# Experiment: Screen against P. berghei liver stage (PbLuc), transformed with Luciferase, at 10uM
# Type: functional, HepG2
# Conditions: tested at 10 uM
row,SMILES,INHIBITION
1,Cc1nn(C)c2nc(N(C)CCN(C)C)sc12,39.1%
2,O=C(Cc1ccccn1)N1CCC(O)(Cn2ccc3ccncc32)CC1,-21.4%
3,NC(=O)C1CCCN(C(=O)c2cnc3c(cnn3C3CCCC3)c2)C1 (configuration not stated),56.6%
4,CN1CCO[C@@H]2CN(S(=O)(=O)c3ccc(F)cc3)CC[C@@H]2C1,16.9%
5,O=C(Cn1cc(-c2ccccc2)ncc1=O)Nc1nnc[nH]1,13%
6,Cc1nc(CC(=O)N2CCN(CCOc3ccccc3)CC2)cs1,21.8%
7,CC(C)CN(C(=O)Nc1cccc(C(=O)N(C)C)c1)C1CC1,38.5%
8,CCC(=O)NCCc1cc(N2CCN(C(C)=O)CC2)nc(C2CC2)n1,51.2%
9,Cc1noc2ncnc(NC(CC(C)(C)C)c3cccnc3)c12 (configuration not stated),23.5%
10,Cc1cccc(-c2noc(CN3CCCC3Cn3cncn3)n2)c1 (configuration not stated),19.4%
11,CC(C)Cc1noc(CN2CCOCC2C)n1 (configuration not stated),51%
12,CCSCc1ccc(C(=O)N2CCCN(CC(N)=O)CC2)cc1,-40.5%
13,COc1c(C2CCCN2CC(=O)Nc2cccnc2)c(C)nn1C (configuration not stated),19.4%
14,COc1cc(-c2cc(NC3CCCC3)nc3[nH]ccc23)nc(N)n1,42.1%
15,CCCc1n[nH]c(C2CN(C(=O)c3cc4c(s3)CCC4)CCO2)n1 (configuration not stated),33.8%
16,Cc1cc(OCC(=O)N2CCCC(c3nc(C)c(C)s3)C2)no1 (configuration not stated),0.914%
17,CC(c1ccccn1)N(C)Cc1ccc(CCC(C)(C)O)cc1 (configuration not stated),36.6%
18,CNC(=O)CN1CCO[C@H]2CN(CC3CCOCC3)C[C@H]21,13.7%
19,CN(Cc1cccnc1)C1CC2(CCN(C(=O)c3cscn3)CC2)C1,-18.5%
20,Cc1ccc(-c2ccnc(NCC3(N(C)C)CCOCC3)n2)c(C)n1,19.2%
21,CN(C)c1nc2n(c(=O)n1)CCN2C(=O)Nc1ccc(Cl)c(Cl)c1,28.4%
22,CCCn1cc(C(=O)N2CCOC(c3nc(-c4cccs4)no3)C2)cn1 (configuration not stated),48.6%

row,SMILES,INHIBITION
1,c1nc2c(c(N3CCCC(Cn4cncn4)C3)n1)CCC2 (configuration not stated),29.2%
2,CCC[C@H]1CN(S(C)(=O)=O)C[C@@H]1NC(=O)Cc1ccc(F)cc1C,30.3%
3,CN(Cc1cncnc1)Cc1cn2c(n1)CN(C1CCOC1)CC2 (configuration not stated),1.28%
4,O=C(Nc1cccc(CNCc2csc(Br)c2)c1)C1CC1,70.7%
5,CN(Cc1nccn1CC(F)(F)F)C(=O)c1ccc(F)c(F)c1,-17.4%
6,CN1CC(=O)N(c2cccnc2)CC12CCN(C(=O)c1cccnc1)C2 (configuration not stated),-13.3%
7,Cc1nc(-c2ccccc2)nc2c1CCN(Cc1nccn1C)CC2,75.6%
8,c1cc(-c2nnn3c2COC(CNCc2nccs2)C3)ccn1 (configuration not stated),32.4%
9,CN(C)C(=O)c1ccc(C2CCCN2C(=O)c2cccc3c2OCC3)s1 (configuration not stated),81.1%
10,O=C(NCC1CCS(=O)(=O)C1)N(Cc1ccccn1)C1CC1 (configuration not stated),4.1%
11,O=C(O)c1cc(S(=O)(=O)Nc2cccc(F)c2F)cc2c1OCCO2,22.3%
12,O=C(c1ccc2nccnc2c1)N1CCN(CCO)[C@@H]2CS(=O)(=O)C[C@@H]21,41.5%
13,Cc1noc(C(C)N2CCN(CCc3ccncc3)CC2)n1 (configuration not stated),-11.9%
14,O=C(NCC(F)(F)F)C1=NOC2(CCCNC2)C1 (configuration not stated),52.9%
15,Cc1nn(C)c(C)c1NC(=O)CCn1ncc2ccc(Cl)cc21,-14.7%
16,O=c1cc(Cn2ccnc2)nc2n1CCCN(Cc1cccs1)C2,53.4%
17,Cc1nccc(NCc2cc3n(n2)CCCN(S(C)(=O)=O)C3)n1,24.9%
18,CC(NC(=O)N(C)CCCOc1ccccc1)c1nncn1C (configuration not stated),0.914%
19,O=C(NCCCn1cccn1)c1nnc2ccccc2n1,37.9%
20,O=C(N[C@@H]1CCC[C@@H](N2CCOCC2)[C@@H]1O)c1ncccn1,36.4%
21,COc1cc(N2CCC3(CCCN(C(=O)c4cnccn4)C3)C2)ncn1 (configuration not stated),10.6%
22,Cc1nc(CN2C(=O)C[C@@H]3[C@@H]2CCN3S(=O)(=O)C2CC2)cs1,-64.1%

row,SMILES,INHIBITION
1,COCCNC(=O)Cn1cc(OCc2ccccc2F)c(=O)cc1CO,10.5%
2,Cc1cc(C(NC(=O)CNS(C)(=O)=O)C(C)C)c(C)s1 (configuration not stated),22.3%
3,COc1ccccc1-c1ccc(C(=O)N2C[C@@H]3CC[C@H]2CN(C)C3)cc1,58.3%
4,CC(CCc1ccc(F)c(F)c1)NS(=O)(=O)Cc1ccon1 (configuration not stated),53.5%
5,CC(C)NC(=O)CCN1CCC(C(=O)c2cc(F)ccc2F)CC1,69.3%
6,Cn1cc(C(=O)Nc2ccc3c(c2)N(C(=O)c2ccco2)CC3)nn1,20.1%
7,CCn1nc2c(cc1=O)CN(Cc1nc(-c3ccco3)no1)CC2,35.9%
8,COc1ccnc(N(C)Cc2csc(C)n2)n1,-62.7%
9,c1ccc(CCN2CCN(C3CCOC4(CCOCC4)C3)CC2)cc1 (configuration not stated),36.8%
10,O=C(c1c(O)cnc2ccccc12)N1CCN(CC(F)F)CC1,-32.1%
11,O=C(CCN1CCCC1c1cccc2c1OCCO2)N1CCCCC1 (configuration not stated),40.6%
12,COc1ccc2ccccc2c1CNCC1CCS(=O)(=O)C1 (configuration not stated),46.4%
13,NC(=O)C1Cn2ccnc2C2(CCN(C(=O)NC3CCCC3)CC2)O1 (configuration not stated),0.453%
14,CCC(NCCn1cccn1)C(=O)Nc1cc(C)on1 (configuration not stated),36.5%
15,c1ccc(-c2nnn3c2COC(CNCc2ccccn2)C3)cc1 (configuration not stated),51.2%
16,CC(C)c1noc(CN2CCCN(Cc3cccs3)CC2)n1,11.6%
17,CCc1nccn1CCCNC(=O)c1cnn(-c2ccccc2OC)c1,-1.45%
18,CCC(CC)N1CCC(c2[nH]ncc2S(C)(=O)=O)C1 (configuration not stated),-3.94%
19,NC(=O)CN1C[C@@H](c2ccccc2F)[C@@]2(CCCCC(=O)N2)C1,21.95%
20,COCC1c2c(cnn2C)CCN1C(=O)c1cscn1 (configuration not stated),56.6%
21,O=C(COCC(=O)N(c1ccccc1)c1ccccc1)N1CCCC1,-7.27%
22,N#Cc1ccc(C(=O)N2CCn3cc(CN4CCCCC4)nc3C2)cc1,52%

row,SMILES,INHIBITION
1,c1ccc(N2CCOCC3(CCCN(c4nccs4)C3)C2)nc1 (configuration not stated),19.8%
2,CCS(=O)(=O)N1CCCC2(COCCN(c3cnccn3)C2)C1 (configuration not stated),45.8%
3,CCN(CC)C(=O)c1ccn(COc2ccc(F)cc2)n1,1.04%
4,COC(=O)CN(C(=O)c1cccc(F)c1Cl)c1cccc(C)n1,29.8%
5,Cc1nc(C)n(CC2CN(Cc3nccs3)Cc3nccn3C2)n1 (configuration not stated),8.03%
6,CC(Sc1nnnn1C1CCOCC1)C(F)(F)F (configuration not stated),52.8%
7,CCC[C@H]1CN(CCS(C)(=O)=O)C[C@@H]1NC(=O)c1cc(CC)on1,50.1%
8,NC(=O)CCN1CCc2onc(-c3ccccc3F)c2C1,-62.1%
9,c1ccc(CNCC2Cn3nnc(-c4ccncc4)c3CO2)nc1 (configuration not stated),64.5%
10,O=C(c1cccnc1)N1CCC(c2nc(O)cc(-c3ccncc3)n2)C1 (configuration not stated),1.5%
11,COCc1nc(C(=O)NS(=O)(=O)c2ccc(Cl)cc2F)cs1,-64.25%
12,Cc1ccc(CN2CCN(c3ncnc4[nH]cnc34)CC2CCO)cc1 (configuration not stated),20%
13,CCC(CC)n1ncc(C(=O)NS(=O)(=O)c2ccsc2)c1C,38.4%
14,CN1CCN(C(=O)c2occc2CN2C(=O)Cc3ccccc32)CC1,37.9%
15,CCn1cc(-c2cc(C(F)F)nc3sc(C(N)=O)c(N)c23)c(C)n1,-35.4%
16,CCn1ncc2c1CCCC2NCc1cc(C)ccc1OC (configuration not stated),9.14%
17,Cc1cnc(CCNC(=O)NCCc2ccc(O)cc2)s1,42.8%
18,Cc1nn(C)c(Cl)c1C1CCCN1Cc1ccccn1 (configuration not stated),8.64%
19,O=C(CCc1ccc(F)cc1)NCc1ccnc(NC2CC2)c1,53.3%
20,CN(Cc1ccsc1)C(=O)COC(=O)c1cc(Cl)c[nH]1,14.8%
21,CN(CC(=O)NC1CC1)S(=O)(=O)c1ccc(F)cc1Cl,-26.8%
22,CCc1nc(N)sc1C(=O)N1CCCC(CCc2ccccc2C)C1 (configuration not stated),55.3%

row,SMILES,INHIBITION
1,O=C(NCCNc1cnccn1)N1CCCCCC1,47%
2,CCOC1CCN(C(=O)CN(C)c2cnccn2)CC1,26.083%
3,CN(CCOc1ccc(Br)cc1)Cc1cscn1,-62.6%
4,O=C(CN1CCCC1Cn1cncn1)NCCOc1cccc(F)c1 (configuration not stated),20.1%
5,COCCCN(Cc1cnc(C2CCCCC2)nc1)C1CCN(C)CC1,49.4%
6,CC(C)CN1CCC(N2CCC(C(=O)N(C)C)CC2)CC1,18.6%
7,COc1ccc2c(c1)C1(CCN(Cc3ccncc3)CC1)N(C)CC2,-9.67%
8,Cc1ccc(-c2noc(C3CCN3C(=O)c3ccc(=O)[nH]n3)n2)s1 (configuration not stated),4.505%
9,COc1cccc(N2CCN(CCC(=O)NC3CCCC3)CC2)c1,24.5%
10,Cc1c[nH]c(CN2CCCCC2CCN(C)C)c(C)c1=O (configuration not stated),38.8%
11,Cc1cnc(CN2CCC(N(C)Cc3nnc(C4CC4)n3C)C2)cn1 (configuration not stated),27.5%
12,Cc1nc(CN(C)C2CCN(CCc3ccc4c(c3)CCO4)C2)no1 (configuration not stated),-8.11%
13,Cc1nc(COc2ccc(CNCC3CN(C)CCO3)cc2)cs1 (configuration not stated),32.4%
14,Cc1oc2c(c1C(=O)N1CC[C@H](O)[C@]3(CCCO3)C1)CCCC2,3.75%
15,CC(NC(=O)NCc1cc(Br)cs1)c1ccccn1 (configuration not stated),82.6%
16,c1csc(CCNc2nc(-c3ccncc3)nc3c2CCNCC3)c1,31.6%
17,Cc1ccc(-c2cc(CN(CC(N)=O)CC(C)C)on2)cc1,57.8%
18,CNS(=O)(=O)c1ccc(F)c(C(=O)NCc2ccnc(OC)c2)c1,31.2%
19,O=C(c1cccc(-c2ncc[nH]2)c1)N1CCC(N2CCCC(O)C2)CC1 (configuration not stated),57.2%
